# Results reported in PubChem BioAssay AID2018 (Sanford-Burnham Center for Chemical Genomics, 2009).
# About 600 (50%) of roughly 1,200 compounds were called active. So high a share suggests a set chosen from earlier hits. The list shows a part of the results. Entries with a potency or affinity are not part of this list. Values without a mark were called inactive. No stated cut-off is given here; in the data, active means inhibition above about 42%; inactive means the rest.
# Target: SUMO-conjugating enzyme UBC9 (Homo sapiens) (UniProt P63279)
# Experiment: SUMOylation inhibitor hit validation, confirmation, SUMOylation inhibitor project, biochemical, AlphaScreen (AID 2018)
# Settings: AlphaScreen in vitro SUMOylation assay; at 35 µM; active compounds read high
# Chain of SUMO-conjugating enzyme UBC9 (Homo sapiens) (P63279 whole entry, looked up): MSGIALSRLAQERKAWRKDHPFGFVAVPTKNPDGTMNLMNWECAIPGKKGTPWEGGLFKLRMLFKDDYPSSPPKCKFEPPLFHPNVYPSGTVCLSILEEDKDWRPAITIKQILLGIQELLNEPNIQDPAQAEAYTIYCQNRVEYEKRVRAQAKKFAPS
row,Structure (SMILES),inhibition
1,CC(C)(C)OC(=O)c1c(N)n(CCCN2CCCC2=O)c2nc3ccccc3nc12,-0.3%
2,CCc1c(C)c2cc(Cl)c(O)c(CN(C)C)c2oc1=O,14.3%
3,Oc1ccc(/C=N/Nc2cc(N3CCCC3)nc(N3CCCC3)n2)cc1O,102% (active)
4,COc1cc(/C=C2/C(=O)N(c3ccccc3)N=C2C)ccc1OS(=O)(=O)c1ccccc1,91.3% (active)
5,S=C(NCc1ccc2c(c1)OCO2)Nc1ccc2nsnc2c1,25.4%
6,COc1ccc(-c2nc3ccncc3[nH]2)cc1OC,11.1%
7,O=C(NC(=S)Nc1c(Cl)ccc2nsnc12)c1ccco1,19.5%
8,CCN(CC)C(=O)COc1ccc2oc(-c3ccco3)cc(=O)c2c1,-1.1%
9,Cc1ccc(S(=O)(=O)C(C#N)c2nc3ccccc3nc2N2CC(C)OC(C)C2)cc1C (stereo not given),22.8%
10,Cc1cccc(NC(=S)Nc2cccc3ccccc23)c1,19%
11,Cc1ccc(NC(=S)Nc2cccc3cnccc23)cc1C,31.1%
12,Cc1[nH][nH]c(=O)c1C(c1ccc(-c2ccc(Cl)cc2)o1)c1c(C)[nH][nH]c1=O,66.7% (active)
13,Clc1ccc(-c2nnc3c4ccccc4nc(N4CCOCC4)n23)cc1Cl,4%
14,Cc1ccccc1N=Cc1cccc(O)c1O,33.2%
15,O=C(CSc1nnc(-c2ccco2)c(-c2ccco2)n1)c1ccccc1,76.2% (active)
16,O=C(O)CN1C(=O)/C(=C\c2cc([N+](=O)[O-])ccc2OCc2ccccc2Cl)SC1=S,63% (active)
17,O=C(O)CCCCCNc1ccc2nsnc2c1[N+](=O)[O-],-10.2%
18,O=[N+]([O-])c1ccc(N2CCN(CCO)CC2)c2ncccc12,-17.2%
19,Cc1cc2c(NC(=O)Nc3ccccc3)cccc2nn1,26.1%
20,C=CCn1c(N)c(C(=O)NCC2CCCO2)c2nc3ccccc3nc21 (stereo not given),-9.9%
21,COc1ccc2oc(=O)c(C(=O)NCC3CCCO3)cc2c1 (stereo not given),-13.9%
22,Cc1cc(=O)n2[nH]c(N)c(N=Nc3ccccc3)c2n1,23.6%
23,CC(O)C(=O)N/N=C/c1cccc(Cl)c1Cl (stereo not given),-34.7%
24,Oc1ccc(NCc2ccccc2OCc2ccccc2F)cc1,88.9% (active)
25,N#Cc1c(N)nc2c(c1-c1ccc3c(c1)OCO3)CCc1ccccc1-2,-58.5%

row,Structure (SMILES),inhibition
1,Nc1c(C(=O)NCc2ccco2)c2nc3ccccc3nc2n1CCc1ccccc1F,2.7%
2,NS(=O)(=O)c1cnccc1Nc1ccc(Cl)cc1,-32.2%
3,COc1ccc(-c2cc(-c3ccccc3)n3ncnc3n2)cc1,5.5%
4,C[C@@H]1CN=C2N(CCNC(=O)CCC3CCCCC3)[C@H](Cc3ccc(O)cc3)CN21,6%
5,CC(=O)OCCCNc1cc(SCc2ccco2)c2nonc2c1[N+](=O)[O-],40.6%
6,CCOC(=O)c1c(NC(=O)C2C3C=CC(CC3)C2C(=O)O)sc(C)c1CC (stereo not given),20%
7,CCOc1c(Br)cc(/C=C2\C(=O)N(CCC#N)N=C2C)cc1OC,8.8%
8,CCCCN1Cc2c(nc3cc(-c4ccco4)[nH]n3c2=O)C1=O,4.3%
9,Cc1ccc(NC2=CC(=O)CC(c3ccco3)C2)c(N)c1 (stereo not given),20.2%
10,O=c1[nH]c(Nc2ccccc2)cc2ccccc12,102% (active)
11,COc1ccc(CCn2c(N)c(C(=O)NCc3ccco3)c3nc4ccccc4nc32)cc1OC,9.7%
12,Cc1c(C(=O)c2ccc(Cl)cc2[N+](=O)[O-])c2ccccn2c1CCC#N,17.8%
13,CCOC(=O)N1CCN(C2=C(NS(=O)(=O)c3ccc(NC(C)=O)cc3)C(=O)c3ccccc3C2=O)CC1,53.7% (active)
14,N#Cc1c(-c2cccc(Br)c2)cc(-c2ccco2)[nH]c1=O,54% (active)
15,Oc1ccc(C2Nc3cccc4cccc(c34)N2)c(O)c1,86.1% (active)
16,O=C1OC(Nc2ccc3ncccc3c2)c2ccccc21 (stereo not given),2.1%
17,Cc1ccc(NC(=O)Nc2cccn(Cc3c(F)cccc3Cl)c2=O)cc1,14.6%
18,O=C(NCc1ccccc1)Nc1cccn(Cc2ccc(Cl)cc2)c1=O,-10.4%
19,COc1ccc2oc(=O)c(/C(C)=N/NC(=O)c3ccncc3)cc2c1,7.3%
20,COc1ccc(-c2csc(CCN3N=C(C)CC3=O)n2)cc1,53.9% (active)
21,S=c1[nH]nc(-c2cccnc2)n1/N=C/C=C/c1ccco1,15.4%
22,Cc1ccc(/C=C(\C#N)C(=O)Nc2cccc3ncccc23)o1,23.5%
23,CCOc1ccc2c(c1)C(NC(C)=O)C(=O)N2CCN1CCOCC1 (stereo not given),95.9% (active)
24,O=S(=O)(c1ccc2nc(-c3ccco3)c(-c3ccco3)nc2c1)N1CCOCC1,52% (active)
25,CC(=O)c1ccc2c(c1)C1C=CCC1C(C(=O)O)N2 (stereo not given),101% (active)

row,Structure (SMILES),inhibition
1,Cc1oc2c(c(C)cc3oc(=O)c(CC(=O)NCC(=O)NCC(=O)NCC(C)O)c(C)c32)c1C (stereo not given),-15.6%
2,COc1ccc(CCNC(=O)c2ccc3nc(-c4ccco4)c(-c4ccco4)nc3c2)cc1OC,73.3% (active)
3,Oc1ccc(N=Cc2ccc(OCc3ccccc3)cc2)cc1,25.2%
4,C[n+]1cccc2c(Br)ccc([O-])c21,102% (active)
5,O=C(CCc1ccccc1)NNc1cc(N2CCCCC2)nc(N2CCCCC2)n1,50% (active)
6,Cc1ccoc1C(=O)NCCCNC(=O)c1occc1C,56.7% (active)
7,O=C(COc1ccc2oc(-c3ccco3)cc(=O)c2c1)N1CCCCC1,-2.7%
8,Nc1ccc(-c2nc3ccc(N)cc3[nH]2)cc1,-8.6%
9,O=c1c2cc(N3CCOCC3)ccc2[nH]c(=S)n1Cc1ccccn1,2.9%
10,Cc1ccc(N=C2NC(=O)/C(=C\c3ccco3)S2)cc1,44.4% (active)
11,Cc1ccc(C)c(-c2nc3ccc(N)cc3[nH]2)c1,8.5%
12,CC(C)N1C(=O)CC(Nc2cccc3cccc(N)c23)C1=O (stereo not given),0.8%
13,Oc1ccc2ccccc2c1C=Nc1ccc(Cl)cn1,26.1%
14,O=C(NC1(O)C(=O)c2ccccc2C1=O)c1ccccc1,101% (active)
15,O=c1cc(-c2ccc(F)cc2)[nH][nH]1,24.9%
16,CCc1ccc2c(c1)c1nc(C)sc1n2CC,20.9%
17,N#CC(c1nc2ccccc2nc1N1CCCC1)S(=O)(=O)c1cccs1 (stereo not given),37.3%
18,Cc1ccc(-c2[nH]c(-c3ccc(C(=O)O)cc3)nc2-c2ccccc2)cc1,49.3% (active)
19,Oc1cccc2c(NC(=S)Nc3ccc(SC(F)F)cc3)cccc12,36.5%
20,Cc1ccc(C)c(S(=O)(=O)Nc2ccc(O)c3ccccc23)c1,39.8%
21,CNCc1ccccc1Sc1ccc(O)c(O)c1,-26.2%
22,COc1cc(OC)c(C2Nc3cccc4cccc(c34)N2)c(OC)c1,91.3% (active)
23,O=C(c1csc(Nc2cccc3ccccc23)n1)N1CCCC1,19.2%
24,Cc1c(N=C2C=CC(=O)c3ccccc32)c(=O)n(-c2ccccc2)n1C,102% (active)
25,Cc1ccc(NC(=O)C2CCN(C(=O)c3ccco3)CC2)cc1,0.4%

row,Structure (SMILES),inhibition
1,O=[N+]([O-])c1ccc(O)c(C=Nc2cccc3ncccc23)c1,19.8%
2,Cc1ccc(C)c(S(=O)(=O)C(C#N)c2nc3ccccc3nc2N2CCOCC2)c1 (stereo not given),9.2%
3,CC1=NN(c2ccccc2)C(=O)/C1=C/c1ccc(Cl)cc1,58.2% (active)
4,S=C(Nc1ccc2nc(-c3ccccn3)c(-c3ccccn3)nc2c1)N1CCOCC1,3.8%
5,O=S(=O)(Nc1ccc(O)c2ccccc12)c1cccs1,51.7% (active)
6,COc1ccc(C=Nc2ccc3[nH]ncc3c2)c(O)c1,19.3%
7,CCOC(=O)C1=C(C)NC(=O)CC1c1cc2c(cc1[N+](=O)[O-])OCO2 (stereo not given),14.6%
8,N#Cc1c(N(CCO)CCO)nc(N)c2c(N)nc3c(c12)CC(=O)N3Cc1cccs1,52.9% (active)
9,C=CCOC(=O)C(C#N)c1nc2ccccc2nc1N1CCN(Cc2ccccc2)CC1 (stereo not given),22.9%
10,CC(=O)c1ccc2cccc3c2c1N=CN3C,13.7%
11,COC(=O)C1C(O)=C(C(C)=Nc2cccc3ccccc23)C(=O)CC1(C)C (stereo not given),-0.8%
12,CC(=O)Oc1ccc2c(C)c(CC(C)O)c(=O)oc2c1 (stereo not given),-6.6%
13,COC1=C(Nc2ccccc2)C(=O)c2ccccc2C1=O,93% (active)
14,Cc1cc(C)cc(NC(=S)Nc2cccc3cnccc23)c1,31.7%
15,Cc1ccc(NC(=S)Nc2ccc3cn[nH]c3c2)cc1,30.2%
16,COCCCn1c(C(=O)N2CC(C)OC(C)C2)cc2c(=O)n3ccccc3nc21 (stereo not given),-18.6%
17,S=c1[nH]nc(-c2ccccc2Cl)n1/N=C/C=C/c1ccco1,34.1%
18,Cc1nn2cc(-c3ccccc3)nc2[nH]c1=O,9.6%
19,Cc1ccc(-c2[nH]ncc2/C=N/n2c(C)nc3ccccc3c2=O)cc1,66.8% (active)
20,N#Cc1cc2ccc(N3CCOCC3)cc2cc1C#N,-11.7%
21,CCN1C(=O)c2cccc3c(N)ccc1c23,50% (active)
22,Cc1cccn2cc(-c3ccc(S(=O)(=O)N4CCOCC4)cc3)nc12,-6.1%
23,CCOC(=O)c1sc(NC(=O)c2cccc(S(=O)(=O)N3CCc4ccccc43)c2)c(C#N)c1C,33.4%
24,Cc1ccc(C)n1-c1nccc(-c2cccs2)n1,21.2%
25,Cc1ccc(NC(=O)CCC(=O)OCC(=O)c2ccc(-c3ccccc3)cc2)cc1,22.2%
